In PubChem BioAssay AID435022 (Sanford-Burnham Center for Chemical Genomics, 2010):
The whole screen tested about 330,000 compounds, of which about 1,100 (0.33%) were called active. The sample holds actives, similar compounds and a random draw of the others, so the mix is not that of the screen. A number with no mark means an inactive call. Cut-off read from the data, not from the text of the source: active = inhibition above about 35%; inactive = the rest.

test: lowers stimulated NF-kB luciferase signal in 697 B cells – cell-based, luminescence, uHTS, B-cell NF-kB inhibitor project, primary screen (AID 435022); details: 697 B-cell NF-kB luciferase reporter, PMA/ionomycin, 16 h; at 4 µM; stronger effect = higher value

Question: Which inhibition does the source give for `CC(=O)Nc1ccc(S(=O)(=O)NC2(C(F)(F)F)C(=O)Nc3c2c(=O)[nH]c(=O)n3Cc2ccccc2)cc1` (stereo not given) here?
Answer: 3.75%

Question: With `O=C1/C(=C/c2ccc(F)cc2)SC(=S)N1CCCC(=O)N1CCCCC1CCO` (stereo not given) as the compound, how does the inhibition read?
Answer: -3.3%

Question: Which inhibition does the source give for `COc1ccc(C2C=C(c3ccc(Br)cc3)Nc3nc(NS(C)(=O)=O)nn32)cc1` (stereo not given) here?
Answer: 8.48%

Question: With `Cc1ccc(-n2ncc3c2CCCC3NC(=O)c2cnccn2)cc1C` (stereo not given) as the compound, how does the inhibition read?
Answer: -27.6%

Question: Which inhibition does the source give for `O=C(CCCC(=O)N1CCN(c2cccc(Cl)c2)CC1)c1ccccc1` here?
Answer: 5.77%

Question: For `CCCn1c(=NC(C)=O)c(C(=O)OCC)cc2c(=O)n3ccccc3nc21`, which inhibition is on record?
Answer: 4.14%

Question: Which inhibition does the source give for `CN(C)C(=O)CCc1ccc2c3c([nH]c2c1)[C@]1(CCC2CCCC2)[C@@H](C(=O)N2CCOCC2)C[C@H](CC(=O)NCc2ccco2)C(=O)N1CC3` here?
Answer: 13.5%

Question: With `O=C(NC(Nc1nc2ccc([N+](=O)[O-])cc2s1)(C(F)(F)F)C(F)(F)F)c1ccccc1` as the compound, how does the inhibition read?
Answer: 99.5% (active)

Question: Which inhibition does the source give for `CCc1ccc(CNC(=O)CCc2nc(-c3cccs3)no2)cc1` here?
Answer: -6.74%

Question: For `COC(=O)c1ccccc1NC(=O)C1CC(=O)N(c2ccc(OC)cc2)C1` (stereo not given), which inhibition is on record?
Answer: 2.44%

Question: With `Cc1ccc(Cn2c(SCC(=O)N/N=C/c3ccccc3OCC(=O)O)nc3ccccc32)cc1` as the compound, how does the inhibition read?
Answer: 3.74%

Question: For `CCOC(=O)Cc1cc(=O)[nH]c(=O)[nH]1`, which inhibition is on record?
Answer: -9.76%

Question: For `COC(=O)c1c(NC(=O)COC(=O)[C@@H](NS(=O)(=O)c2ccccc2)C(C)C)sc2c1CCC2`, which inhibition is on record?
Answer: 10.3%

Question: With `COc1ccc(CNC(=O)CNC(=O)c2sc3ccccc3c2Cl)cc1OC` as the compound, how does the inhibition read?
Answer: 35% (active)

Question: With `O=S1(=O)N=C(N(CCO)/N=C/c2ccccc2F)c2ccccc21` as the compound, how does the inhibition read?
Answer: 11.3%

Question: With `CCCNC(=O)c1ccc(N2CCC3(CC2)CC(c2cccc(Br)c2)=NO3)c(NC(=O)c2ccco2)c1` as the compound, how does the inhibition read?
Answer: 35.6% (active)

Question: With `O=c1oc(-c2ccccc2NS(=O)(=O)c2ccc(Cl)cc2)nc2ccccc12` as the compound, how does the inhibition read?
Answer: 6.5%

Question: Which inhibition does the source give for `CCN(CCCNC(=O)CSc1cc(=O)n(C)c2cc(Cl)ccc12)Cc1ccccc1` here?
Answer: 2.99%

Question: With `Cc1cccc(C(=O)Nc2ccc(Oc3cnccn3)cc2)c1` as the compound, how does the inhibition read?
Answer: -6.59%

Question: With `O=C(Nc1ccc2c(c1)OCO2)c1ccc(N2C(=O)c3ccccc3C2=O)cc1` as the compound, how does the inhibition read?
Answer: -7.07%

Question: For `CN(C)CCCn1c(SCCN2C(=O)c3ccccc3C2=O)nc2ccccc2c1=O`, which inhibition is on record?
Answer: -8.89%

Question: With `c1ccc(Cc2cc[n+](Cc3ccccc3)cc2)cc1` as the compound, how does the inhibition read?
Answer: -7.68%

Question: For `Cc1nc2ccccc2c(=O)n1-c1ccc(NS(=O)(=O)c2ccc(F)cc2F)cc1`, which inhibition is on record?
Answer: 1.55%

Question: With `CCN1/C(=C\c2ccc3ccccc3[n+]2CC)Sc2cc(C)ccc21` as the compound, how does the inhibition read?
Answer: 65% (active)

Question: With `COC(=O)/C(C#N)=C/c1occc1C` as the compound, how does the inhibition read?
Answer: 5.66%
